In all, about 5,500 compounds went through this assay and about 2,000 (36%) were called active. About 18% were inconclusive and are not listed. Rule as the data show it: active = normalized growth mostly below about 0.91 (no sharp cut-off); inconclusive = no clear call, values can overlap the other calls; inactive = mostly above about 0.92. Some of the results follow.
Test: chemical genetic growth profiling, strain panel (AID 1159580);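 also: tested at 20 µM; growth read once vehicle control cultures reached saturation at 30 °C; 1 = growth at the plate median or of vehicle wells; lower values mean less growth of the strain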
Conditions: S. cerevisiae deletion strains, growth OD

Measured: normalized growth

O=C(N/C=C/c1ccsc1)Nc1cc(C(F)(F)F)cc(C(F)(F)F)c1
active: locus YDL214C, strain PRR2, active compounds read low 0.643 | locus YDR477W, strain SNF1, active compounds read low 0.61 | locus YER123W, strain YCK3, active compounds read low 0.44 | locus YER133W, strain GLC7, active compounds read low 0.63 | locus YFR019W, strain FAB1, active compounds read low 0.639 | locus YGR040W, strain KSS1, active compounds read low 0.613 | locus YGR052W, strain FMP48, active compounds read low 0.33 | locus YGR092W, strain DBF2, active compounds read low 0.254 | locus YHR030C, strain SLT2, active compounds read low 0.426 | locus YHR079C, strain IRE1, active compounds read low 0.457 | locus YHR082C, strain KSP1, active compounds read low 0.393 | locus YHR205W, strain SCH9, active compounds read low 0.516 | locus YJL095W, strain BCK1, active compounds read low 0.505 | locus YJL157C, strain FAR1, active compounds read low 0.676 | locus YJR066W, strain TOR1 (second series), active compounds read low 0.507 | locus YKL048C, strain ELM1, active compounds read low 0.726 | locus YKL067W, strain YNK1, active compounds read low 0.587 | locus YKL101W, strain HSL1, active compounds read low 0.387 | locus YKL203C, strain TOR2, active compounds read low 0.58 | locus YLR113W, strain HOG1, active compounds read low 0.315 | locus YLR133W, strain CKI1, active compounds read low 0.597 | locus YLR403W, strain SFP1, active compounds read low 0.444 | locus YML070W, strain DAK1, active compounds read low 0.361 | locus YMR205C, strain PFK2 (second series), active compounds read low 0.672 | locus YNL020C, strain ARK1, active compounds read low 0.541 | locus YNL183C, strain NPR1, active compounds read low 0.309 | locus YNL307C, strain MCK1 (second series), active compounds read low 0.41 | locus YOL136C, strain PFK27, active compounds read low 0.555 | locus YOR231W, strain MKK1, active compounds read low 0.507 | locus YPL031C, strain PHO85, active compounds read low 0.417 | locus YPL153C, strain RAD53, active compounds read low 0.345 | locus YPL204W, strain HRR25, active compounds read low 0.434 | locus YPL256C, strain CLN2, active compounds read low 0.444
inactive: locus YAR019C, strain CDC15, active compounds read low 0.968 | locus YBL105C, strain PKC1, active compounds read low 0.967 | locus YBR135W, strain CKS1, active compounds read low 0.974 | locus YBR136W, strain MEC1, active compounds read low 0.989 | locus YBR160W, strain CDC28, active compounds read low 0.976 | locus YDL017W, strain CDC7, active compounds read low 0.98 | locus YDL028C, strain MPS1, active compounds read low 0.979 | locus YDL101C, strain DUN1, active compounds read low 0.995 | locus YDL108W, strain KIN28, active compounds read low 0.987 | locus YDL132W, strain cdc53, active compounds read low 0.983 | locus YDR052C, strain DBF4, active compounds read low 0.98 | locus YDR054C, strain cdc34, active compounds read low 0.958 | locus YDR226W, strain ADK1, active compounds read low 0.98 | locus YFL009W, strain cdc4, active compounds read low 0.977 | locus YFL029C, strain CAK1, active compounds read low 0.98 | locus YFR003C, strain YPI1, active compounds read low 0.979 | locus YFR028C, strain CDC14, active compounds read low 0.97 | locus YIL147C, strain SLN1, active compounds read low 0.981 | locus YJL128C, strain PBS2, active compounds read low 0.873 | locus YJR016C, strain ILV3, active compounds read low 0.977 | locus YJR066W, strain TOR1, active compounds read low 0.507 | locus YKL193C, strain SDS22, active compounds read low 0.979 | locus YMR001C, strain CDC5, active compounds read low 0.976 | locus YMR277W, strain FCP1, active compounds read low 0.966 | locus YNL006W, strain LST8, active compounds read low 0.979 | locus YNL161W, strain CBK1, active compounds read low 0.976 | locus YNL207W, strain RIO2, active compounds read low 0.976 | locus YNL222W, strain SSU72, active compounds read low 0.974 | locus YOL078W, strain AVO1, active compounds read low 0.984 | locus YOR061W, strain CKA2, active compounds read low 0.726 | locus YOR119C, strain RIO1, active compounds read low 0.719 | locus YOR329C, strain SCD5, active compounds read low 0.981 | locus YPL209C, strain IPL1, active compounds read low 0.968 | locus YPR025C, strain CCL1, active compounds read low 0.98 | locus YPR106W, strain ISR1, active compounds read low 0.971 | locus YPR111W, strain DBF20, active compounds read low 0.958 | strain NNK1, active compounds read low 0.969 | strain TSCII, active compounds read low 0.973

Source: PubChem BioAssay AID1159580 (chemical genetic matrix, 2015)
